An excerpt weighted towards active compounds, which were near 2.5% of everything screened.
M18AAP inhibitor = PfM18AAP enzyme inhibition | inhibition, % at 7.35 µM | hit rate 1.2% among 290,000 | recombinant PfM18AAP, H-Glu-NHMec fluorogenic cleavage;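 active = inhibition above the campaign mean inhibition over all tested compounds plus 3 SD, cut at about 28% in these data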;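 note: 0% = plate median of test compound wells and 100% = 2 mM ZnCl2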
G6PDH CS = counter-screen for G6PDH assay hits: L. mesenteroides G6PDH inhibition. AID 1020. Purified L. mesenteroides G6PDH, diaphorase/resazurin coupled fluorescence, 45 min. inhibition, % at 5 µM. hit rate 0.12% among 200,000; in the data active = inhibition above about 50%
p97 ATPase inh = human p97 ATPase inhibition; P55072; recombinant p97 ATPase, Kinase-Glo ATP luminescence, 3 h; inhibition, % at 8 µM; hit rate 0.42% among 220,000; AID 1481; in the data active = inhibition above about 15%;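 note: 0% = DMSO vehicle and 100% = wells lacking enzyme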
HDAC3 inh = blocks human histone deacetylase 3 | recombinant HDAC3, fluorogenic peptide/trypsin coupled, fluorescence | hit rate 0.15% among 320,000 | O15379 | inhibition, % at 8.3 µM; in the data active = inhibition above about 26%, passing the limit was not always enough
PHOSPHO1 inh = inhibitors of human PHOSPHO1 phosphatase. AID 1565. inhibition, % at 13.3 µM. Q8TCT1. hit rate 1.1% among 290,000. recombinant PHOSPHO1, absorbance phosphatase assay; in the data active = inhibition above about 60%
SUMO HTRF inh = SUMOylation inhibition | P63279 | hit rate 0.36% among 290,000 | HTRF SUMOylation assay, SAE1/SAE2 + UBC9, in vitro | AID 2006 | inhibition, % at 35 µM; in the data active = inhibition above about 50%, passing the limit was not always enough
Target sequence (P63279 whole entry, looked up): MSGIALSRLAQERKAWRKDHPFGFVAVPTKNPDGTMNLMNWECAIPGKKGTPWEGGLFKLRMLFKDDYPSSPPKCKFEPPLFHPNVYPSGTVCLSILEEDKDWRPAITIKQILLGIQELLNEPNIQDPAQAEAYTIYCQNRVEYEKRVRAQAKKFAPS
The depositor's hits bear a star; u = inconclusive; x = no result shown.

SMILES	M18AAP inhibitor	G6PDH CS	p97 ATPase inh	HDAC3 inh	PHOSPHO1 inh	SUMO HTRF inh
OCCCNCc1ccc(N(c2ccccc2)c2ccccc2)cc1	3	x	x	6	-38	8
CSc1nc(-c2ccccc2)nn1C(=O)c1ccccc1	2	17	2	u	37	30
CC(=O)OCC1O[C@@H](O[C@@H]2C[C@H]3C(C)(C)[C@H](OC(C)=O)CC[C@]3(C)[C@H]3CC[C@]45C[C@]4(CC[C@H]5[C@@H](C)C[C@@H](O)[C@H](O)C(C)(C)O)[C@@]32C)[C@H](O)[C@@H](O)[C@@H]1O (some centres not stated)	10	24	-16	42*	6	-21
CCCCN1C(=O)C(=Nc2cccc3cnccc23)c2ccccc21	16	3	0	4	37	99*
O=C(CC1OC(=O)c2ccccc21)Nc1cc(S(=O)(=O)N2CCOCC2)ccc1OCC(F)(F)F (configuration not stated)	x	x	x	-1	x	x
COc1ccc(OC)c(-n2c(-c3cnccn3)n[nH]c2=S)c1	10	6	4	9	84*	25
CCC(c1nnnn1CCOC)N(Cc1cc2cc(C)c(C)cc2[nH]c1=O)CC1CCCO1 (configuration not stated)	14	5	1	-1	76*	29
CCOC(=O)c1cnc2c(C)cccc2c1NCc1ccco1	13	-16	-1	8	4	-18
COc1ccc(C(=O)N/N=C/c2cc3ccccc3[nH]c2=S)cc1	12	2	3	u	91*	21
CC(NC(=O)c1ccccc1)C(=O)NNC(=O)c1ccccc1Cl (configuration not stated)	x	x	x	2	x	x
COc1ccc(CCN2CC(C(=O)N(C)Cc3c(C)n[nH]c3C)CCC2=O)cc1 (configuration not stated)	-2	x	x	x	17	-2
COc1ccc2cc(/C(C)=N/NC(=S)Nc3cc(S(=O)(=O)N4CCOCC4)ccc3N3CCOCC3)ccc2c1	30*	16	2	-19	-99	21
Cc1c(NC(=O)C(C)OC(=O)COc2ccc(C#N)cc2)c(=O)n(-c2ccccc2)n1C (configuration not stated)	x	x	x	-1	x	x
O=C(Cc1ccccc1)Nc1ccccc1C(=O)NCC1CCCO1 (configuration not stated)	-1	x	x	-3	27	-14
CCOC(=O)c1ccc2c(c1)n(CCO)c(C)[n+]2CC	0	1	6	2	90*	16
Cn1c(=O)c([N+](=O)[O-])c(-n2cnc3ccccc32)c2ccccc21	-12	x	9	2	22	17
CCn1c(Cn2nnc(-c3ccccc3)n2)nnc1SCC(=O)Nc1ccc(C(C)=O)cc1	4	2	-4	-1	46	-8
C=CCSc1ncc(C(=O)OCC)c(N)n1	-4	2	4	4	28	12
COCCCn1c(C(=O)Nc2ccc3c(c2)OCO3)cc2c(=O)n3ccccc3nc21	2	x	x	3	13	39
Cc1ccc(/C=N\NC(=O)/C(=C\Nc2nccc(C)n2)NC(=O)c2ccccc2)cc1	8	x	7	x	43	-9
Cc1ccc(C(=O)Nc2ccccc2C(=O)NC(CC(=O)O)C(=O)O)cc1 (configuration not stated)	4	-8	32*	0	24	9
Cc1ccc(C2=NNC(C(O)C(O)C(O)C(O)CO)S2)cc1 (configuration not stated)	2	1	3	-5	90*	13
COc1cc(C(=O)Nc2ccc3c(c2)CCCN3C(=O)c2ccco2)c([N+](=O)[O-])cc1OC	x	x	x	10	x	x
CCc1nc(SCC(=O)c2cc(C)ccc2C)n[nH]1	-8	3	-5	3	-3	11
NN(Cc1ccccc1)C(=S)Nc1ccc(Cl)c(Cl)c1	30*	x	x	u	7	-5
COC(=O)c1nc(NC(=O)c2cc(OC)c(OC)c(OC)c2)n[nH]1	2	x	x	39*	32	18
O=c1c2ccccc2nc(-c2ccc([N+](=O)[O-])cc2)n1O	2	9	-3	3	61*	-5
O=C(Nc1nnc(SCC(=O)N2CCOCC2)s1)c1ccccc1Cl	-1	21	0	-1	66*	-8

Screening data from PubChem.
